PubChem BioAssay (NCI)
Compounds without any hit were thinned out: in the full panel of roughly 79,000, 15% have a hit. Active and inactive are the calls of the source. No stated cut-off is given here; in the data, active means growth inhibition above about 70%; inactive means the rest.

Test: NCI Yeast Anticancer Drug Screen. Data for the mlh1 rad18 strain (AID 175)
Settings: S. cerevisiae mlh1 rad18 strain growth inhibition; at 50.0 µM (retest, dose inferred, filed as 5.0); active compounds read high
How it was run: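 Test agents were incubated with a yeast strain of defined genotype (DNA damage repair defect). Inhibition of growth was derived by comparison with vehicle-exposed cultures.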

SMILES | growth inhibition
S=C(NCCc1ccccc1)N/N=C/c1ccc(Cl)cc1 | 67% (inactive)
Cc1cc(Nc2ccc(O)c(CN3CCN(Cc4cc(Nc5cc(C)nc(N)n5)ccc4O)CC3)c2)nc(N)n1 | 97% (active)
CC1C[N+](C)(C)C(C)C(=O)C1(c1ccccc1)c1ccccc1 (stereo not drawn) | -4% (inactive)
O=C1C(Cl)=C(Cl)C(=O)C2CC=CCC12 (stereo not drawn) | 99% (active)
C/C(=N/O)c1ccc2c(c1)C(C)c1ccccc1-2 (stereo not drawn) | -103% (inactive)
c1ccc(N/N=C2/CCCC3/C(=N\Nc4ccccc4)CCCC23)cc1 (stereo not drawn) | 99% (active)
CCCC(C)C/C(C)=C\C(C)(C)C1CC(=O)N(CC)C1=O (stereo not drawn) | 98% (active)
COC(C(=O)C1=C2Oc3c4c(cc(O)c3C(=O)C2C2=C(CCCC2)C1=O)OC(C)(C)C=C4)C(C)CCC=C(C)C (stereo not drawn) | 92% (active)
Cc1cc(Br)c(NC(=O)CBr)cc1C | 96% (active)
Cc1ccc(S(=O)(=O)OCCCCOS(=O)(=O)c2ccc(C)cc2)cc1 | 1% (inactive)
Cc1ccc([N+](=O)[O-])c2c(NCCCN(C)C)c3ccccc3nc12 | 99% (active)
CCOC(=O)c1c(N2CCCC2)nsc1Nc1ccc(F)cc1 | 88% (active)
CC(=O)[C@H]1CC[C@H]2[C@@H]3CC[C@H]4C[C@@H](N5CCOCC5)CC[C@]4(C)[C@H]3CC[C@]12C | 69% (inactive)
CC(C)CCCC(C)C1CCC2C3CCC4=CC(O)CCC4(C)C3CCC12C (stereo not drawn) | 97% (active)
Nc1ccccc1SC(/C=C/NNC1=NC(c2ccccc2)C(c2ccccc2)=NN1)c1ccccc1 (stereo not drawn) | 11% (inactive)
CCOC(=O)C1=C(c2ccccc2)OC(N)=C(C#N)C1c1ccc(C)cc1 (stereo not drawn) | 65% (inactive)
COC1CC(OC(=O)c2ccccc2)C2OC(c3ccccc3)OCC2O1 (stereo not drawn) | 36% (inactive)
O=C(/N=C1\N=Nc2nc(C(C(=O)c3cccs3)c3nc4n(c3O)/C(=N/C(=O)Nc3ccc(Cl)cc3)N=N4)c(O)n21)Nc1ccc(Cl)cc1 (stereo not drawn) | 43% (inactive)
C=CCNC(=S)N/N=C(\CCC)c1ccccn1 | 95% (active)
O=C(c1cc2c(C(F)(F)F)onc2c2ccccc12)C(F)(F)F | 26% (inactive)
O=C1C=CC(=O)C2C1Cc1ccccc1C2c1ccccc1 (stereo not drawn) | 98% (active)
CC1SC2(C(=O)Nc3ccc([N+](=O)[O-])cc32)N(c2ccc(Cl)cc2)C1=O (stereo not drawn) | 98% (active)
CC(=O)OCCn1c2nc(=O)[nH]c(=O)c-2nc2cc(C)c(C)cc21 | 14% (inactive)
